“And” between values parts separate entries of the source, which are not always exact repeats. Identical values can stand only once. Records with an inconclusive call do not appear. The source made the active and inactive calls. Calls come from the whole dose curve; as a rule, active = well fitted inhibition curve with a large enough effect in the repeat runs; inconclusive = weak or mixed curves; inactive = flat fitted curve, though single readings scatter.
Biological target: Voltage-gated inwardly rectifying potassium channel KCNH2 (Homo sapiens) (UniProt Q12809)
Sequence (Q12809 whole entry, looked up): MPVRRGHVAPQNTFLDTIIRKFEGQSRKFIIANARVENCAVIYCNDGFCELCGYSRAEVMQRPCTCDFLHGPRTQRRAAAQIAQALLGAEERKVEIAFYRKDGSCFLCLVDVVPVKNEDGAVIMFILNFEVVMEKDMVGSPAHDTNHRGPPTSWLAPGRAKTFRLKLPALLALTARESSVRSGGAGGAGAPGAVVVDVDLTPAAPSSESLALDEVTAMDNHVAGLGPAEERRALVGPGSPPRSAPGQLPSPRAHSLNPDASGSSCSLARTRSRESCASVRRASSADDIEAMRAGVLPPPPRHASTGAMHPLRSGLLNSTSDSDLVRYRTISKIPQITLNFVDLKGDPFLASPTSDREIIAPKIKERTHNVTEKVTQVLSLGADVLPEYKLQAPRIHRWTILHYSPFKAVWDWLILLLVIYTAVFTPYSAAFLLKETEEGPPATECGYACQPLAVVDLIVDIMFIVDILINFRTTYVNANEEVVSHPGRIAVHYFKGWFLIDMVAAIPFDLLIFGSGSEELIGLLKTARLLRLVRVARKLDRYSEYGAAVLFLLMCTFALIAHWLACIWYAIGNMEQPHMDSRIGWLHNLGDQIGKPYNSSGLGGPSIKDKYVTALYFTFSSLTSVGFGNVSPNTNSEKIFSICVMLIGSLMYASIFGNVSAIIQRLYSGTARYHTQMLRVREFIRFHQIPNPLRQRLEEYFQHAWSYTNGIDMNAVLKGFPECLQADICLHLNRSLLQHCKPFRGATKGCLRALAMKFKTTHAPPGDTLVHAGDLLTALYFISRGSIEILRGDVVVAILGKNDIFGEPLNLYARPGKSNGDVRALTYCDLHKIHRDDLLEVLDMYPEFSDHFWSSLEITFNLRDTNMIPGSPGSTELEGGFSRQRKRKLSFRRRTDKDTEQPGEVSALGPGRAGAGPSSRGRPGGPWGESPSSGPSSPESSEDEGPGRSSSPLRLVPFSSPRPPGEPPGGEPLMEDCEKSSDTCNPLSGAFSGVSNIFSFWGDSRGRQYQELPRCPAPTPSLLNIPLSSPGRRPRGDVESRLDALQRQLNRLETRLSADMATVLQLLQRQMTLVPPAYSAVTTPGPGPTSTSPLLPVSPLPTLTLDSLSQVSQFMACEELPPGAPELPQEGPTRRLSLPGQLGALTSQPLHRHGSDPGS
Assay: Human Ether-a-go-go-Related Gene (hERG) channel small molecule antagonists: fluorescence cell-based qHTS assay (AID 1671200); note: nearly all actives have a fitted effect of over 50% in size
Conditions: hERG-U2OS cells, FluxOR thallium flux fluorescence; series mostly up to 76.8 µM; activity change, negative = inhibition: at the top concentration
Description: National Center for Advancing Translational Sciences [NCATS]
U.S. Environmental Protection Agency [EPA]
National Institutes of Environmental Health Sciences [NIEHS]
National Toxicology Program [NTP]
U.S. Food and Drug Administration [FDA]
Mutations in the hERG channel cause Long QT (LQT) syndrome. LQT syndrome is a cardiac disorder which can cause ventricle arrhythmia and sudden death. Additionally, compounds which block the hERG channel can cause acquired LQT syndrome. Several FDA approved drugs have been removed from the market due to their hERG blocking activity. A cell-based hERG channel inhibition assay can be used to screen chemical compounds that inhibit hERG channel. This assay measures hERG channel activity using thallium ions as surrogate ions to measure potassium into the cells.
Tox21 Assay Protocol Summary:
hERG-U2OS cells were resuspended in culture medium and dispensed into 1536-well, black wall/clear-bottom plates at 1000cells/well/3uL using a Multidrop Combi dispenser (Thermo Fisher, Waltham, MA). After plates were incubated at 37 C overnight, 3 uL of Loading Buffer provided by FluxOR II Potassium Ion Channel Assay kit (Thermo, Carlsbad, CA) was added to each well. The assay plates were then incubated at room temperature in the dark for 1h. […] After the assay plates were incubated at room temperature for 10 min, 1 uL of Stimulus Buffer provided by FluxOR II Potassium Ion Channel Assay kit was added into each well and fluorescence intensity (480nm excitation/540nm emission) was continuously measured for 2 min at 1 second intervals using a Functional Drug Screening System (FDSS) 7000EX kinetic plate reader (Hamamatsu, Japan).
% is set by controls: 0 for no effect and ±100 for the full control effect; potency is the fitted concentration of half-maximal effect.

Structure (SMILES)	activity change, negative = inhibition	Potency
CC[N+]1(CCOC(=O)C(O)(c2ccccc2)c2ccccc2)CCCCC1	-3.47% [at 35.3 µM] (inactive)	
FC(Cl)(Cl)C(F)(Cl)Cl	1.23% (inactive)	
OC[P+](CO)(CO)CO		inactive
CCC(=O)O[C@@H]1C=C2CCC3C(CCC4(C)C3CC[C@@H]4OC(=O)CC)C2CC1 (stereo not given in full)	-5.72% [at 35.3 µM] (inactive)	
CC(C)c1ccc(OP(=O)(Oc2ccc(C(C)C)cc2)Oc2ccc(C(C)C)cc2)cc1		17.5 µM (active) and 21.9 µM (active)
Nc1c(Br)cc(Br)c2c1C(=O)c1ccccc1C2=O	-6.02% [at 15.8 µM] (inactive)	
CC(C)(C)NCC(O)c1ccccc1Cl (stereo not given)	-5.12% [at 35.3 µM] (inactive)	
CCCC1CCCCN1 (stereo not given)	-4.63% [at 35.3 µM] (inactive)	
CCC(C)(C)O	9.19% (inactive)	
CCC1(CCC(C)C)C(=O)NC(=O)NC1=O	6.23% (inactive)	
CN(C)c1ccc(N=O)cc1		inactive
C=CCc1ccccc1O	-3.46% (inactive)	
O=C(N/N=C/c1ccc([N+](=O)[O-])o1)c1cc([N+](=O)[O-])cc([N+](=O)[O-])c1O	5.04% [at 35.3 µM] (inactive)	
C[C@@H]1C[C@@H]([C@H](O)CC2CC(=O)NC(=O)C2)C(=O)[C@@H](C)C1		inactive
[Cl-].[Cl-].[Hg+2]		38.7 µM (active) and 6.92 µM (active)
Cc1ccccc1	1.69% (inactive)	
Cc1ccc2c(C)cccc2c1	-17.6% (inactive)	
Cc1ncc(C[n+]2csc(CCO)c2C)c(N)n1	-0.393% (inactive)	
O=C([O-])c1ccccn1.O=C([O-])c1ccccn1.O=C([O-])c1ccccn1.[Cr+3]	0.0354% (inactive)	
Cc1ccc(N)c(C)c1		inactive

Structure (SMILES)	activity change, negative = inhibition	Potency
CN1C[C@H](C(=O)N[C@]2(C)O[C@@]3(O)[C@@H]4CCCN4C(=O)[C@H](Cc4ccccc4)N3C2=O)C=C2c3cccc4[nH]cc(c34)C[C@H]21		22 µM (active)
O=C(Cc1ccccc1)c1ccccc1	1.7% (inactive)	
CCOP(=O)(O)C(N)=O	-14.1% (inactive)	
CCCCCl	0.657% (inactive)	
NNCCO	-0.772% (inactive)	
CC1(C)[C@H](C(=O)O[C@H](C#N)c2cccc(Oc3ccccc3)c2)[C@@H]1C=C(Br)Br		inactive
OCCSSCCO	0.406% (inactive)	
O=C(Cl)OCCOCCOC(=O)Cl	-2.51% (inactive)	
Cc1cnc(C2=NC(C)(C(C)C)C(=O)N2)c(C(=O)O)c1 (stereo not given)	-0.737% (inactive)	
C1CS1	5.26% (inactive)	
COc1ccc(C(=O)c2c(C)n(CCN3CCOCC3)c3ccccc23)cc1	-12.3% [at 35.3 µM] (inactive)	
CCOP(=S)(OCC)Oc1ccc(S(C)=O)cc1 (stereo not given)	-1.05% (inactive)	
COc1ccc(C(O)(c2cncnc2)C2CC2)cc1 (stereo not given)	2.77% (inactive)	
CC(O)CN1CCN(CC(=O)[O-])CCN(CC(=O)[O-])CCN(CC(=O)[O-])CC1.[Gd+3] (stereo not given)	8.92% [at 35.3 µM] (inactive)	
C=CC(=O)OCC	16.9% (inactive)	
NC(=S)c1c(Cl)cccc1Cl	4.21% (inactive)	
CCCCCCCCCCCC[N+](C)(C)CCOc1ccccc1		776 nM (active) and 1.34 µM (active)
CCCCCCCCP(=O)(O)O	1.75% (inactive)	
CC(C)OC(=O)Cc1ccccc1	-0.999% (inactive)	
C=C(C)C(=O)OCCCCOC(=O)C(=C)C	0.927% (inactive)	
